The values below come from PubChem BioAssay (NCATS).

Results filed as inconclusive are left out. Activity calls are given as the source filed them. Unless noted, calls come from the whole dose curve; as a rule, active = well fitted curve in the direction sought with a large enough effect; inconclusive = small, poorly fitted or top-dose-only effect, or another doubt; inactive = no such curve, though single readings can be large; an effect the other way counts as inactive or inconclusive.

The nature of assay [1]: KB-8-5-11 P-gp reporter qHTS against the NCATS DSHEA and TCM libraries (AID 1919977). Note: 0% is about no effect. Particulars: KB-8-5-11 cells; series mostly up to 26.1 µM. In short, it runs like this:
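CellTiter-Glo luminescence measured viability after ~72 h exposure (37C, 5% CO2) of KB-8-5-11 cervical adenocarcinoma cells overexpressing P-gp. Colchicine was omitted during assay. Substances were tested as titrations.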

Assay [2] can be described thus: Quantitative High-Throughput drug screen in 47 multiple myeloma cell lines against the NCATS MIPE library collection: RPMI8226_ATCC cell viability assay (AID 1919871). Note: nearly all actives have a fitted effect of over 30% in size. Note: potency is the fitted concentration of half-maximal effect. Particulars: RPMI8226 myeloma viability, CellTiter-Glo ATP luminescence, 48 h; series mostly up to 45.8 µM. The method, boiled down:
(§1)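 Myeloma cells (500/well) treated with MIPE 4.0 compounds for 48 h at 37 °C, 5% CO2. Viability read as ATP via CellTiter-Glo luminescence after 5 min at RT; DMSO-only wells = 100%, media-only = 0% viability.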
In general terms: Cellular ATP, detected with luciferase, serves as a proxy for viable cell number.

Assay [3] can be described thus: Quantitative High-Throughput drug screen in 47 multiple myeloma cell lines against the NCATS MIPE library collection: KMS11_JCRBsus cell viability assay (AID 1919873). Note: nearly all actives have a fitted effect of over 50% in size. Particulars: KMS11 myeloma viability, CellTiter-Glo ATP luminescence, 48 h; series mostly up to 45.8 µM. In short, it runs like this: as §1
Assay [4] can be described thus: Quantitative High-Throughput drug screen in 47 multiple myeloma cell lines against the NCATS MIPE library collection: KMS28BM_JCRB cell viability assay (AID 1919874). Note: nearly all actives have a fitted effect of over 35% in size. Particulars: CellTiter-Glo ATP, 48 h; series mostly up to 45.8 µM. In short, it runs like this:
as §1

A short description of assay [5]: qHTS drug screen for cell cycle checkpoint inhibitors in PARPi-resistant BRCA-mutant ovarian cancer cell lines. (AID 1963452; calls by dose curve; note: potency is the fitted concentration of half-maximal effect). Particulars: PEO1/OlaR viability, CellTiter-Glo luminescence, 96 h; for Z-AUC: stronger effect = lower value. The method, boiled down:
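PEO1, PEO4 and PEO1/OlaR ovarian cancer cells, 600 per well, exposed 96 h at 37C to a dilution series. Viability read by CellTiter-Glo luminescence, normalized to DMSO and empty wells; activity summarized as Z-AUC.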
On the technique in general: Quantitative high-throughput screening tests each substance at several concentrations.

A short description of assay [6]: qHTS for identification of novel therapeutic agents for treatment of microphthalmiaassociated transcription factor (MiT) renal cell carcinoma (RCC) (AID 1963991).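 Note: curves scaled with 100% = DMSO viability and 0% = empty wells.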 Particulars: CellTiter-Glo, 48 h, stronger effect = lower value. In short, it runs like this:
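UOK109/UOK124/UOK145 (TFE3 fusions, three partners); 500 cells/well; MIPE v4.0, 1912 cpds, 11 conc.; 48 h, 37 C; CellTiter-Glo, 15 min RT; lum. Norm.: DMSO 100%, empty 0%.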

Assay [7] addresses Cytochrome P450 3A4 (Homo sapiens) (UniProt P08684). The assay can be described thus: qHTS for inhibitors of CYP3A4 against the NCATS DSHEA and TCM libraries (AID 1919971).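 Note: % is set by controls: 0 for no effect and ±100 for the full control effect; inhibition lowers luminescence from luciferin made by CYP3A4.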 Particulars: recombinant CYP3A4 enzyme activity, luminescence qHTS; series mostly up to 34.1 µM. In short, it runs like this: (§2)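 Luminescent P450-Glo readout. Enzyme plus pro-luciferin substrate in manufacturer buffer (typically 100 mM KPO4); 15 min RT preincubation; 1x NADPH regenerating system, 30-45 min RT in the dark; detection reagent 30 min.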

The target of assay [8] is Cytochrome P450 2D6 (Homo sapiens) (UniProt P10635). Briefly: qHTS for inhibitors of CYP2D6 against the NCATS DSHEA and TCM libraries (AID 1919972). Note: % is set by controls: 0 for no effect and ±100 for the full control effect. To be noted: CYP2D6 enzymatic inhibition, luminescence qHTS; series mostly up to 34.1 µM. In short, it runs like this:
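Steps: enzyme plus luciferin substrate dispensed; test substances pinned; 15 min RT; 1x NADPH regenerating solution added, 30–45 min RT protected from light; detection reagent, 30 min RT; luminescence measured. Minus-enzyme wells as background.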

Assay [9] deals with Cytochrome P450 2C9 (Homo sapiens) (UniProt P11712). Briefly: qHTS for inhibitors of CYP2C9 against the NCATS DSHEA and TCM libraries (AID 1919973).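 Note: luminogenic pro-luciferin CYP2C9 substrate turned into luciferin with NADPH regeneration; % is set by controls: 0 for no effect and ±100 for the full control effect.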 Particulars: recombinant CYP2C9 enzyme activity, luminescence; series mostly up to 34.1 µM. The method, boiled down: as §2
Cytochrome P450 2C9 (Homo sapiens), sequence (P11712 whole entry, looked up): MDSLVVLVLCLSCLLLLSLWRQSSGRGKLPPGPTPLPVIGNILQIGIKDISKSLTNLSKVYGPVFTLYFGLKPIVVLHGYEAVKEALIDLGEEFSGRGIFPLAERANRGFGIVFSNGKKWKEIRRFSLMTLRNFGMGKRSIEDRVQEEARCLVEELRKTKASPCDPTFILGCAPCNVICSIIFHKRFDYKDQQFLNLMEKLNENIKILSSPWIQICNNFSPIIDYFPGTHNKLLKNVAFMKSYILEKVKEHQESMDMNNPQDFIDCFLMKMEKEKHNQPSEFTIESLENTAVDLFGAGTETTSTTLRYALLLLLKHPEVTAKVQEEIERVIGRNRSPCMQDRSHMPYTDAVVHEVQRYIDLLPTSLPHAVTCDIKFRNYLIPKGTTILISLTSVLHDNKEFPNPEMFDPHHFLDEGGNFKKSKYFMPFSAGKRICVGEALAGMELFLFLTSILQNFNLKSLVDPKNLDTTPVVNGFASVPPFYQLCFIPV
In assay [10] the target is Cytochrome P450 2C19 (Homo sapiens) (UniProt P33261). Briefly: qHTS for inhibitors of CYP2C19 against the NCATS DSHEA and TCM libraries (AID 1919974).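 Note: luminescence from luciferin released by CYP2C19 oxidation of a pro-luciferin substrate; % is set by controls: 0 for no effect and ±100 for the full control effect.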 To be noted: CYP2C19 enzyme inhibition, luminescence qHTS; series mostly up to 34.1 µM. In short, it runs like this:
as §2

For assay [11], the target named is Cytochrome P450 1A2 (Homo sapiens) (UniProt P05177). The assay can be described thus: qHTS for inhibitors of CYPIA2 against the NCATS DSHEA and TCM libraries (AID 1919976).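 Note: light from luciferin formed by CYP1A2 from a pro-luciferin substrate; % is set by controls: 0 for no effect and ±100 for the full control effect.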 Particulars: recombinant CYP1A2 enzyme activity, luminescence; series mostly up to 37 µM. The method, boiled down: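 Human CYP1A2 with its pro-luciferin substrate in supplier buffer (typically 100 mM KPO4) was pre-incubated with compounds 15 min at RT. Reaction was started with 1x NADPH regeneration solution and run 30-45 min at RT in the dark, then luminescence was read after P450-Glo detection reagent (30 min RT).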
Cytochrome P450 1A2 (Homo sapiens), sequence (P05177 whole entry, looked up): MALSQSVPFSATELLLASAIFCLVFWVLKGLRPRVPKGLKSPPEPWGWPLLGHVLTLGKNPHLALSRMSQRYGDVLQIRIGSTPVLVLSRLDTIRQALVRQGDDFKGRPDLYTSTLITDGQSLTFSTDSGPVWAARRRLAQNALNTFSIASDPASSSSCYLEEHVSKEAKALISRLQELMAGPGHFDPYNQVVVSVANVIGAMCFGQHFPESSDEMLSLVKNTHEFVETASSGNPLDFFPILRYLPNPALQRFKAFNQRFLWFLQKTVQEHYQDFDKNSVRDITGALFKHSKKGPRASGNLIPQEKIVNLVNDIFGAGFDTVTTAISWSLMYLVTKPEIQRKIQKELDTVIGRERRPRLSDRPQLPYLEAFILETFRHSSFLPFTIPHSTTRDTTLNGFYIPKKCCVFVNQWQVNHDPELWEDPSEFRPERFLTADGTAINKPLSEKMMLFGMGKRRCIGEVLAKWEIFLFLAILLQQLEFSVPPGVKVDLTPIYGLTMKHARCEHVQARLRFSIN

Assay [12] can be described thus: qHTS profiling for inhibitors of Plasmodium falciparum proliferation (AID 504749).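 Note: 0% = DMSO vehicle and full inhibition = artemisinin control; nearly all actives have a fitted effect of over 60% in size.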 To be noted: P. falciparum in erythrocytes, SYBR Green DNA, 72 h, at 28.7 µM (top of the series). In short, it runs like this:
(§3)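 P. falciparum-infected erythrocytes (0.3% parasitemia, 2.5% hematocrit final) were exposed to compounds for 72 h at 37 C in 5% CO2, then lysed with SYBR Green buffer overnight at room temperature; parasite DNA fluorescence was normalized to artemisinin and DMSO controls.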

For assay [13], the system named is 3D7. Described as above. To be noted: P. falciparum in erythrocytes, SYBR Green DNA, 72 h; series mostly up to 28.7 µM. The method, boiled down:
as §3

For assay [14], the system named is AA1029. The assay is described as above. To be noted: P. falciparum in erythrocytes, SYBR Green DNA, 72 h; series mostly up to 28.7 µM. The method, boiled down:
as §3

Assay [15] relates to AS120. Described as above. To be noted: P. falciparum in erythrocytes, SYBR Green DNA, 72 h; series mostly up to 28.7 µM. In short, it runs like this: as §3
Assay [16] relates to ATS189. The assay is described as above. To be noted: P. falciparum in erythrocytes, SYBR Green DNA, 72 h; series mostly up to 28.7 µM. The method, boiled down: as §3
Assay [17] has as its system ATS95. Described as above. Particulars: P. falciparum in erythrocytes, SYBR Green DNA, 72 h; series mostly up to 28.7 µM. The method, boiled down:
as §3

The test system of assay [18] is C2A. Described as above. To be noted: P. falciparum in erythrocytes, SYBR Green DNA, 72 h; series mostly up to 28.7 µM. In short, it runs like this:
as §3

The test system of assay [19] is CP185. The description is as above. To be noted: P. falciparum in erythrocytes, SYBR Green DNA, 72 h; series mostly up to 28.7 µM. The method, boiled down: as §3
The test system of assay [20] is 7G8. The assay is described as above. To be noted: P. falciparum in erythrocytes, SYBR Green DNA, 72 h; series mostly up to 28.7 µM. The method, boiled down: as §3
[21] abbreviates: measured here: PEO1 parental Z-AUC.
Setting [22] is: TFE3-RCC UOK109 viability, measured here: UOK109 Z-AUC.
[23] abbreviates: TFE3-RCC viability, measured here: UOK124 Z-AUC.
[24] abbreviates: TFE3-RCC viability, measured here: UOK145 Z-AUC.

Cytochrome P450 2D6 (Homo sapiens), sequence (P10635 whole entry, looked up): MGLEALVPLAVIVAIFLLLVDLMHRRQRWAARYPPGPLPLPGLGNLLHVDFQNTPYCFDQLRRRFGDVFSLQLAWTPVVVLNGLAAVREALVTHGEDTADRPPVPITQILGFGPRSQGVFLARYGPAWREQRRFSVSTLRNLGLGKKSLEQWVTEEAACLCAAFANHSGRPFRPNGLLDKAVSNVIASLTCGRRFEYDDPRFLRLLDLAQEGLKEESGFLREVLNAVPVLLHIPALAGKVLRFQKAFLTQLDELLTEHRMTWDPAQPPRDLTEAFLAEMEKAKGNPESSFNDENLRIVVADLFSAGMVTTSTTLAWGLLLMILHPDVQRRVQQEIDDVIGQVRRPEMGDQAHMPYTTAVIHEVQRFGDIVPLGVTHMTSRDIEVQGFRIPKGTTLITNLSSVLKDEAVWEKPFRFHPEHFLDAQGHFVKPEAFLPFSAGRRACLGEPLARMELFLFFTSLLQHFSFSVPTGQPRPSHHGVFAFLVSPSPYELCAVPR
Cytochrome P450 2C19 (Homo sapiens), sequence (P33261 whole entry, looked up): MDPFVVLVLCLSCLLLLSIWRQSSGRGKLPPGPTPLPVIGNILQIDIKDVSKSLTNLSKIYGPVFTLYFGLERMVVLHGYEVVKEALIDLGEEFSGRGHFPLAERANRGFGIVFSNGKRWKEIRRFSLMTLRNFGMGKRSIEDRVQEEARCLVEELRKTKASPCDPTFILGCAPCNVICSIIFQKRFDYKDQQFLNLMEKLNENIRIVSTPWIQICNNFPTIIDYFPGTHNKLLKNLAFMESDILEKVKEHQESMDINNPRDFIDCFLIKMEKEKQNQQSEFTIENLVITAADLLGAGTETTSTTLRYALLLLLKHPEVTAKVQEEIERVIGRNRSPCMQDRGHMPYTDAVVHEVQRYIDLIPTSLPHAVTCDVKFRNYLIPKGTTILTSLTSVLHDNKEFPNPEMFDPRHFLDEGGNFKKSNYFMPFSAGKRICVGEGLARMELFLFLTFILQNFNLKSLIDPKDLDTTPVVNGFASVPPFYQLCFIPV
Cytochrome P450 3A4 (Homo sapiens), sequence (P08684 whole entry, looked up): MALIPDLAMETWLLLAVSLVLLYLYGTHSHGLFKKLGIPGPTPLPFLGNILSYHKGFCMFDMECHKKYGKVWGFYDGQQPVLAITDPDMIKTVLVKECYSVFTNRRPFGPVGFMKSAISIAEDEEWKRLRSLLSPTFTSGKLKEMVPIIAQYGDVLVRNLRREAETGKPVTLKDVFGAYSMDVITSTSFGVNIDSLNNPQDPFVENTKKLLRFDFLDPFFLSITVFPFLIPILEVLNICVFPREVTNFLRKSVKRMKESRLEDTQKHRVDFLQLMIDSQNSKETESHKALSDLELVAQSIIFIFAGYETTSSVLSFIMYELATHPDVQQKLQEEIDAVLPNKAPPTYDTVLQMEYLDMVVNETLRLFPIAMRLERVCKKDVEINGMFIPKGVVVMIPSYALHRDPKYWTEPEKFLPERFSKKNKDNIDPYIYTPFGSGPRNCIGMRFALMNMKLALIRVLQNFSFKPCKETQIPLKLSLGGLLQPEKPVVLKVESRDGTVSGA

As to `O=C(O)CCCC[C@@H]1SC[C@@H]2NC(=O)N[C@@H]21`, the compound was classed as inactive in assay [1].

Take `NC(=O)c1cnccn1`: the outcome in assay [1] was inactive.

`C[C@]12CC[C@H]3[C@@H](CC[C@@]45O[C@H]4C(O)=C(C#N)C[C@]35C)[C@H]1CC[C@H]2O`: the Potency result in assay [2] and in [3] was “inactive” throughout. Besides, the result in [4] was inactive.

On to `CC(NC(C)(C)C)C(=O)c1cccc(Cl)c1` (configuration not stated), for which the Potency in assay [2] is 20.9 µM (active). The call in assay [4] was inactive. Besides, the Z-AUC in assay [5] is -0.176 (inactive); in assay [5] (setting [21]), 0.0369; in assay [5] (measured here: PEO4 Z-AUC), 1.02. Further, the z-score in assay [6] (setting [22]) stood at 0.679; in [6] (setting [23]) it was 0.615; in [6] (setting [24]), 0.622.

On to `NC(=O)NC1NC(=O)NC1=O` (configuration not stated), for which, in assay [1], the outcome was inactive.

With `CC(C)=CCC[C@@](C)(O)[C@H]1CC=C(C)CC1`, in assay [1], the compound was classed as inactive.

`CC(C)C[C@H](CN)CC(=O)O`: the Potency result in [2] and in assay [3] was “inactive” throughout. Moreover, in assay [4], the result was inactive. Further, the values for the Z-AUC in [5], in assay [5] (setting [21]) and in assay [5] (measured here: PEO4 Z-AUC) were 1.17 (inactive), 0.458 and 0.548, respectively. In addition, the z-score was -0.701 in assay [6] (setting [22]), 0.851 in [6] (setting [23]) and 0.709 in assay [6] (setting [24]).

On to `CCCCCCCCCCCCCCCCCC(=O)O`, for which the result in assay [7], in assay [8], in assay [9], in assay [10], in assay [11] and in assay [1] was inactive.

With `NNC(=O)c1ccncc1`, the compound was called inactive in assay [1].

Regarding `Nc1ccc(C(=O)O)cc1`, the compound was called inactive in [1].

For `COc1cccc2c1C(=O)c1c(O)c3c(c(O)c1C2=O)C[C@@](O)(C(=O)CO)CC3OC1CC(N2CCOC(OC)C2)C(O)C(C)O1` (some centres not stated), in assay [5], the Potency is 0.0078 µM (active). The Z-AUC in [5] (setting [21]) was -3.26; in assay [5] (measured here: PEO4 Z-AUC) it was -2.98.

In the case of `CCC1(c2ccc(N)cc2)CCC(=O)NC1=O` (configuration not stated), in assay [2], the Potency entry was “inactive”. The compound was classed as inactive in assay [4]. Further, the Z-AUC is 1.39 (inactive) in assay [5], 0.942 in [5] (setting [21]) and 1.02 in [5] (measured here: PEO4 Z-AUC).

For the compound `CN1C(=O)COc2c(C(=O)NC3CN4CCC3CC4)cc(Cl)cc21` (configuration not stated), the Potency result in [2], in [13], in assay [14], in assay [15], in [16] and in assay [17] was “inactive” each time. Also, the Potency entry in assay [18] and in [19] was “inactive” throughout. The results for the Z-AUC in assay [5], in assay [5] (setting [21]) and in assay [5] (measured here: PEO4 Z-AUC) were -0.165 (inactive), -0.0882 and 0.485, respectively. Moreover, the results for the activity, negative = inhibition in assay [12] (parasite line A) and in assay [12] (parasite line B) were 7.89% (inactive) and 7.46% (inactive), respectively.

Regarding `CN1C(=O)CCS(=O)(=O)C1c1ccc(Cl)cc1` (configuration not stated), the call in [4] was inactive. The results for the Z-AUC in assay [5], in [5] (setting [21]) and in [5] (measured here: PEO4 Z-AUC) were 1.64 (inactive), 1.76 and 1.36, respectively. In addition, the z-score was 0.949 in assay [6] (setting [22]), 0.189 in assay [6] (setting [23]) and 0.774 in [6] (setting [24]). The values for the activity, negative = inhibition in assay [12] (parasite line A) and in [12] (parasite line B) were -12.8% (inactive) and -22.5% (inactive), respectively. The Potency entry in assay [13], in assay [20], in assay [14], in assay [15], in [16] and in assay [17] was “inactive” throughout. The Potency entry in assay [18] and in assay [19] was “inactive” throughout.

With `Cc1ccc(C(C)C)c(O)c1`, the result in [1] was inactive.

Turning to `COc1cc(OC)c(OC)cc1C=O`, in assay [3], the Potency result was “inactive”. In assay [4], the outcome was inactive. Also, the results for the z-score in [6] (setting [22]), in assay [6] (setting [23]) and in assay [6] (setting [24]) were 0.0222, 0.514 and 0.092, respectively.

Turning to `CCCCCCCCCCCCCCCC(=O)O`, the outcome in assay [1] was inactive.
